# Pin1 inhibitor: qHTS Assay to Find Inhibitors of Pin1; Peptidyl-prolyl cis-trans isomerase NIMA-interacting 1 (Homo sapiens), Q13526; Pin1 FP peptide displacement, HiFluor488, 10 min; Potency, µM (titrated, usually from 115 µM), for the others: top-dose activity, negative = inhibition, actives largely listed as inhibitors; 0.009% of 390,000 active; active = well fitted inhibition curve with a large enough effect in the polarisation, with a control signal flat, not every such curve was filed as active; inconclusive = small, poorly fitted or top-dose-only effect, or effect the other way, or a change in a side signal; inactive = no such curve, though single readings can be large or run the other way; the % refers to the polarisation; note: % is set by controls: 0 for no effect and ±100 for the full control effect
# Target sequence (Q13526 whole entry, looked up): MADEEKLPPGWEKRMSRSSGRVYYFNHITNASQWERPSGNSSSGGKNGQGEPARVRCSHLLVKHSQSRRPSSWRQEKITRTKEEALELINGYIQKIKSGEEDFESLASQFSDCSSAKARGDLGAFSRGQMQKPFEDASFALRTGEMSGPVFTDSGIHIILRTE
# Tb PFK inh-1: qHTS Assay to Find Inhibitors of T. brucei phosphofructokinase | AID 485367, 2010 | Potency, µM (doses to about 57.5 µM), for inactives: at the highest dose activity, negative = inhibition, hits mostly inhibitors | 0.17% of 330,000 active | T. brucei PFK, ADP-Glo luminescence | ATP-dependent 6-phosphofructokinase (Trypanosoma brucei brucei), O15648;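 note: 0% = uninhibited 1x PFK enzyme wells and -100% = no-enzyme wells; nearly all actives have a fitted effect of over 60% in size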
# Target sequence (O15648 whole entry, looked up): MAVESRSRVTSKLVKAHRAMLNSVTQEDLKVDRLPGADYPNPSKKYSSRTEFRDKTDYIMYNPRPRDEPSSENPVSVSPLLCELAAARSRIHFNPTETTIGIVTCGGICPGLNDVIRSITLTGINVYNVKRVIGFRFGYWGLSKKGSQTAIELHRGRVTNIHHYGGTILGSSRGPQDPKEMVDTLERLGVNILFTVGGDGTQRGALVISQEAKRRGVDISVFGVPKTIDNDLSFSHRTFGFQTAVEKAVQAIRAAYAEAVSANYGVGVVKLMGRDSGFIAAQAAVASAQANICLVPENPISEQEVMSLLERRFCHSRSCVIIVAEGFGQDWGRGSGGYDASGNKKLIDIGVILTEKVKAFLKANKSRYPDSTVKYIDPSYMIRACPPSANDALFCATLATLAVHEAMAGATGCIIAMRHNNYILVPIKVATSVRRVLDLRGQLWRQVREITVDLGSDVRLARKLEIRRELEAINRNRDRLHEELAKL
#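 Compounds were pin-transferred as a titration series up to 57 uM into substrate buffer (0.5 mM F6P, 0.1 mM ATP, pH 8.0), then 1.25 nM PFK was added and reactions ran 45 min before ADP-Glo detection.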
# PGK inhibitor: qHTS Assay to Find Inhibitors of Phosphoglycerate Kinase; Phosphoglycerate kinase, glycosomal (Trypanosoma brucei brucei), P07378; PGK/GAPDH coupled, Kinase-Glo luminescence, 60 min; Potency, µM (highest dose often 57.5 µM), for inactives: top-dose activity change, negative = inhibition, usual class: inhibitors; 0.043% of 380,000 active; AID 602233, 2012; note: % is set by controls: 0 for no effect and ±100 for the full control effect; nearly all actives have a fitted effect of over 60% in size
#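 Luminescent ATP detection (Kinase-Glo Plus) follows a 60-minute room-temperature incubation, with wells lacking PGK as controls. Buffer: 100 mM TEA (pH 7.6), 5 mM MgCl2, 0.01% Tween-20. Coupling enzyme GAPDH (100 nM final) supplies unstable 1,3-BPG in-well.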
# B2AR arrestin: qHTS assay of beta-arrestin-biased ligands of beta2-adrenergic receptor. 0.02% of 330,000 active. beta-arrestin recruitment to beta2AR, cell-based reporter. Potency, µM (series often up to 46.1 µM), inactives show at the top dose activation, most hits filed as activators;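 note: 0% = DMSO controls and full agonism = EC100 isoproterenol or metaproterenol; nearly all actives have a fitted effect of over 65% in size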
# Chronic BCR inh: qHTS Assay to Find Inhibitors of Chronic Active B-Cell Receptor Signaling; ABC-DLBCL IkBa-CBG/CBR reporter, luminescence ratio, 4 h; Potency, µM (titrated, usually from 46.1 µM), without a hit: top-dose activity change, negative = inhibition, hits mostly inhibitors; 0.05% of 340,000 active; AID 493014, 2011; active = well fitted inhibition curve with a large enough effect in the signal ratio, with a control signal flat, not every such curve was filed as active; inconclusive = small, poorly fitted or top-dose-only effect, or effect the other way, or a change in a side signal; the % refers to the signal ratio;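 note: plate controls were basal doxycycline-induced cells for no effect and cells given 10 µM MG132 for full effect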
#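 TMD8 human ABC-DLBCL cells with doxycycline-inducible IκBα–green luciferase fusion and unfused red luciferase, in 0.5% FBS medium; compounds up to 46 uM, 4 h at 37C. Green/red luminescence ratio, filter-overlap corrected, fitted to concentration-response curves.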
# GLS inhibitor: qHTS for Inhibitors of Glutaminase (GLS); Glutaminase kidney isoform, mitochondrial (Homo sapiens), O94925; GLS enzymatic activity, qHTS titration; Potency, µM (top dose mostly 45.5 µM), inactives show at the top dose activity change, negative = inhibition, hits mostly inhibitors; 0.21% of 410,000 active; AID 624170, 2012; note: % is set by controls: 0 for no effect and ±100 for the full control effect
#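 Assay buffer: 45 mM KH2PO4 pH 8.2, 0.02% Tween-20. hKGA acts on L-glutamine (1 mM solution added); product glutamate is reported by an oxidase/peroxidase Amplex Red coupling, with fluorescence taken at baseline and 30 min.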
# Tb PFK KinaseGlo: Tb PFK orthogonal confirmatory assay using ATP depletion (Kinase-Glo Plus) as an alternative measure of Tb PFK activity: Hit Validation. shares compounds with Tb PFK inh-1. Tb PFK enzyme, ATP depletion, Kinase-Glo Plus luminescence. Potency, µM (doses to about 57.5 µM), inactives show at the highest dose inhibition. 47% of 1,100 active; calls by dose curve; note: nearly all actives have a fitted effect of over 60% in size
# Tb PFK inh-2: Inhibitors of T. brucei phosphofructokinase: Hit Validation; shares compounds with Tb PFK inh-1; purified T. brucei PFK, ADP-Glo luminescence, 45 min; Potency, µM (highest dose often 57.5 µM), without a hit: at the highest dose activity change, negative = inhibition, actives largely listed as inhibitors; 41% of 1,100 active;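 note: plate controls were full PFK enzyme control for no effect and no enzyme control for full effect; nearly all actives have a fitted effect of over 60% in size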
# Active calls of the source: *; i = inactive; u = inconclusive; x = no result shown; [ ] = another dose, or the depositor's remark. The list is not random: actives were taken first. Their share in the collection is about 0.42%. Unless noted, calls come from the whole dose curve; as a rule, active = well fitted curve in the direction sought with a large enough effect; inconclusive = small, poorly fitted or top-dose-only effect, or another doubt; inactive = no such curve, though single readings can be large; an effect the other way counts as inactive or inconclusive. Potency is the fitted concentration of half-maximal effect.
SMILES,Pin1 inhibitor,Tb PFK inh-1,PGK inhibitor,B2AR arrestin,Chronic BCR inh,GLS inhibitor,Tb PFK KinaseGlo,Tb PFK inh-2
Oc1ccc(-c2cn3c(n2)SCC3)cc1O,-0.8%,u,u,0.0%,-7.0%,u,2.39µM*,4.78µM*
O=C(CSc1n[nH]c(=O)n1C1CC1)Nc1ccc(F)c(Cl)c1,-0.3%,u,4.9%,-0.2%,u,8.9%,u,u
COc1ccc(/C=C2/C(=O)NC(=O)N(Cc3ccco3)C2=O)cc1,x,u,x,0.5%,1.8%,x,x,x
O=c1c(O)cccc2cc(O)c(O)c(O)c12,x,6.75µM*,0.794µM*,-1.1%,13.3%,1.58µM*,0.426µM*,0.477µM*
Cc1c(Cl)cnc(NC(=O)COC(=O)c2ccc3ncsc3c2)c1Cl,15.3%,u,i,-0.4%,u,0.0%,-34.7%,u
Nc1c(/C=C2/C=CC(=O)C(O)=C2)c(=O)nc2sc(CC(=O)N3CCCCC3)nn12,-1.8%,19µM*,u,-0.1%,-7.4%,-9.0%,2.69µM*,3.79µM*
CC(C)CCOP(=O)(c1ccc(N(C)C)cc1)C(O)c1ccc(Cl)cc1Cl (configuration not stated),-3.3%,-4.0%,-5.5%,0.2%,-13.0%,u,x,x
Cc1ccc(NC2c3ncccc3C(=O)N2c2ccccc2C)cc1C (configuration not stated),0.7%,u,-1.9%,6.3%,-0.1%,u,19µM*,u
Nc1ccccc1Sc1nc2ccccc2[nH]1,-5.8%,u,-4.6%,-0.1%,u,5.5%,16.9µM*,u
Nc1nonc1C(=O)N/N=C/c1ccc(-c2ccc(Cl)c(C(=O)O)c2)o1,0.1%,u,-17.7%,0.0%,u,1.9%,-19.2%,u
CCN(CC)C(=O)c1ccc(NC(=O)c2cccc(C(F)(F)F)c2)cc1,-4.2%,-0.4%,-0.4%,-0.1%,-7.3%,1.9%,x,x
CCN1/C(=C/C=C/c2oc3ccc(-c4ccccc4)cc3[n+]2CC)Oc2ccc(-c3ccccc3)cc21,-173.6%,u,-12.3%,-1.3%,u,0.0%,-27.1%,u
CCCc1nc2ccccc2c(=O)n1/N=C/c1c(C)[nH]n(-c2ccc(C)cc2)c1=O,2.1%,7.0%,-21.6%,0.4%,u,-9.4%,x,x
CN(C)S(=O)(=O)c1cc(NC(=O)COC(=O)Cc2ccccc2)ccc1Cl,3.5%,-1.1%,-12.2%,-0.4%,0.6%,27.5%,x,x
Cc1cc(F)ccc1NCc1ccc([N+](=O)[O-])cc1,-9.2%,u,-9.6%,-0.2%,0.1%,-3.7%,u,u
O=C(O)Cc1ccc(NC(=O)Nc2ccc(Br)cc2)cc1,-4.0%,u,1.5%,0.2%,9.6%,-3.6%,12µM*,23.9µM*
CCc1cccc(C)c1NC(=O)COC(=O)CNS(=O)(=O)/C=C/c1ccccc1,-4.4%,u,-4.7%,-0.5%,-2.6%,-0.9%,u,26.9µM*
Cc1ccc(NC(=O)CSc2ncc3ccccn23)cc1C,-5.1%,9.53µM*,-3.2%,0.0%,4.7%,10.7%,u,-17.7%
CCOC(=O)c1sc(=S)n(C)c1NC(=O)c1ccccc1,-2.8%,u,-0.2%,-0.1%,4.5%,-4.8%,21.3µM*,u
CCN1CC(CNC(=O)c2ccc3nc(Cc4cccc(Cl)c4)oc3c2)CC1=O (configuration not stated),3.1%,u,6.9%,-0.5%,u,-0.4%,u,15.1µM*
Cc1csc(NC(=O)C2CCCN2C(=O)Oc2ccccc2)n1 (configuration not stated),-4.2%,-3.6%,-3.6%,-0.2%,u,0.1%,x,x
COc1cccc(OCCc2c(C)n[nH]c2C)c1,8.9%,26.9µM*,-2.1%,0.0%,-8.5%,-1.3%,u,u
O=S(=O)(NCc1nnc2c(C(F)(F)F)cc(Cl)cn12)c1ccccc1,32.1%,0.2%,-3.3%,-0.3%,-0.2%,0.0%,x,x
O=C(CO)[C@@H](O)C(O)[C@@H](O)CO (some centres not stated),x,x,x,x,x,-7.7%,x,x
O=C1N(c2ccc(Cl)c(Cl)c2)CN(Cc2ccccc2)CN1n1cnnc1,-8.4%,26.9µM*,-6.2%,0.4%,-1.5%,-1.3%,u,-16.4%
SMILES,Pin1 inhibitor,Tb PFK inh-1,PGK inhibitor,B2AR arrestin,Chronic BCR inh,GLS inhibitor,Tb PFK KinaseGlo,Tb PFK inh-2
Brc1cccc(CNCCc2ccc3c(c2)OCO3)c1,-13.4%,-23.1%,7.7%,-0.6%,-0.3%,3.5%,x,x
COc1cc(/C=N/n2cnnc2)ccc1OC(=O)N(C)C,6.0%,-1.1%,-3.3%,-0.4%,u,4.4%,x,x
CN1CCN(C(=O)COc2ccc(S(=O)(=O)Nc3ccc(F)cc3)cc2)CC1,52.1%,0.0%,2.9%,u,6.2%,-0.7%,x,x
C#C[C@]1(O)CC[C@H]2[C@@H]3CCC4=CC(=O)CCC4(C)[C@H]3CCC21C (some centres not stated),x,x,x,x,x,1.8%,x,x
Cc1ccc(C=C2C(Cl)=C(Cl)C(Cl)=C2Cl)cc1,u,u,-26.5%,0.3%,-0.6%,-14.9%,x,x
COc1cc(CC(C)N)cc2c1OCO2 (configuration not stated),x,x,x,x,x,2.4%[99.4 µM],x,x
CCCSP(=O)(OCC)SCCC,x,x,x,x,x,-1.0%[99.4 µM],x,x
Cc1cccc(NC(=O)COc2ccc(/C=N\n3cnnc3)cc2)c1,-1.4%,u,-9.6%,-1.1%,5.3%,1.7%,u,-18.4%
COC(=O)[C@H]1[C@H]2C[C@@H]3c4[nH]c5cc(OC)ccc5c4CCN3C[C@H]2C[C@@H](OC(=O)/C=C/c2cc(OC)c(OC)c(OC)c2)[C@@H]1OC,u,-4.4%,0.6%,7.1%,-5.7%,3.2%,x,x
